Source: PubChem (National Center for Advancing Translational Sciences (NCATS))
JMJD2E inh: JMJD2E (human) inhibition | B2RXH2 | JMJD2E catalytic domain, FDH-coupled NADH fluorescence (FDH is formaldehyde dehydrogenase) | Potency, µM (doses to about 57.1 µM), inactives show at the highest dose activity change, negative = inhibition, hits mostly inhibitors | 230,000 compounds, 1.6% hits | AID 2147; active = well fitted inhibition curve with a large enough effect, not every such curve was filed as active; inconclusive = small, poorly fitted or top-dose-only effect, or another doubt; inactive = no such curve, though single readings can be large or run the other way;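 also: 0% = wells with enzyme and -100% = buffer wells without enzyme; nearly all actives have a fitted effect of over 50% in size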
Tau fibril ThT: inhibitors of human tau fibril formation, thioflavin T binding. P10636. recombinant tau K18 P301L, heparin-induced fibrillization, ThT fluorescence. Potency, µM (titrated, usually from 57.4 µM), without a hit: at the highest dose activity, negative = inhibition, usual class: inhibitors. 270,000 compounds, 2.1% hits. AID 1460; also: nearly all actives have a fitted effect of over 55% in size
Target sequence (P10636 561-689 P618L limits assumed): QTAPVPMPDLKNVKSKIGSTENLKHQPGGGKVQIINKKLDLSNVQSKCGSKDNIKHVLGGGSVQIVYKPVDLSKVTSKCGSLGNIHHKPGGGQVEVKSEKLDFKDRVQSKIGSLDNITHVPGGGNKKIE
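Fibril formation assay: tau K18 P301L at 15 uM with trace Alexa 594 label, heparin inducer 20 uM, pH 7 sodium acetate buffer, 37 C for 6 hr; endpoint ThT signal.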
TRb SRC2 PPI: inhibitors of human thyroid hormone receptor beta-SRC2 interaction. P10828. TRbeta-SRC2 peptide binding, fluorescence polarization; receptor liganded with 1 µM T3. Potency, µM (series often up to 106 µM), without a hit: at the top dose activity change, negative = inhibition, actives largely listed as inhibitors. 280,000 compounds, 0.065% hits. AID 1469;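 also: plate controls were bound peptide for no effect and peptide without receptor for full effect; nearly all actives have a fitted effect of over 50% in size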
Target sequence (P10828 whole entry, looked up): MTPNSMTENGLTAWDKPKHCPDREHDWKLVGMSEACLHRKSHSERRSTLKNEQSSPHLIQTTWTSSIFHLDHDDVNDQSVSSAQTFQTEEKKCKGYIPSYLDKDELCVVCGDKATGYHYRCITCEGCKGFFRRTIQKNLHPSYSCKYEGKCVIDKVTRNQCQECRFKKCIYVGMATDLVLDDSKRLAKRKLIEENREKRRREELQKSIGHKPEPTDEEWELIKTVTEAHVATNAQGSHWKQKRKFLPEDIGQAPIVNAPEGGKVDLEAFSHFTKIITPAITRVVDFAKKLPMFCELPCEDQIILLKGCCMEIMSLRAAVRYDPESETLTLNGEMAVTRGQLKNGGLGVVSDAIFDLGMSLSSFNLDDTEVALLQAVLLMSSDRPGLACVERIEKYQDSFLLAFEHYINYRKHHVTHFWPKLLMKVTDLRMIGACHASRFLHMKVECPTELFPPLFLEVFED
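Quantitative HTS by FP: 0.6 uM TRb LBD, 20 nM labeled SRC2 20-mer, 1 uM T3, 5% DMSO; 5 hr ambient incubation; % activity per concentration and potencies from concentration series.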
Tau FP inhib: inhibitors of human tau fibril formation; K18 P301L tau heparin fibrillization, Alexa594 FP, 6 h; Potency, µM (series often up to 57.7 µM), without a hit: at the top dose activity, negative = inhibition, actives largely listed as inhibitors; AID 1468; 280,000 compounds, 0.39% hits; also: nearly all actives have a fitted effect of over 55% in size
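Steps: dispense K18 P301L tau (15 uM plus 0.24 uM Alexa 594 tracer, final) in pH 7 sodium acetate; add compound; add heparin (20 uM final); incubate 6 hr, 37 C; add ThT (30 uM final); after 1 hr ambient, read FP.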
TR SRC2 fluor cs: counter-screen for TRb-SRC2 inhibitors: fluorescence interference; TRb/SRC2 Texas Red total fluorescence interference; Potency, µM (doses to about 106 µM), for inactives: top-dose fluorescence change, negative = quenching; 280,000 compounds, 0.29% hits; active = well fitted curve in either direction with a large enough effect; inconclusive = small, poorly fitted or top-dose-only effect
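Human TRb ligand-binding domain at 0.6 uM with 20 nM Texas Red SRC2 peptide in Tris buffer containing 1 uM T3 and 5% DMSO, incubated with compound 5 h at ambient temperature. Total fluorescence (555/632 nm) calculated as parallel + 2 × perpendicular.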
Tau fluor counter: counter-screen for tau fibril formation inhibitors | Potency, µM (top dose mostly 57.7 µM), without a hit: top-dose activity change, negative = decrease | 280,000 compounds, 0.93% hits | tau K18 P301L Alexa594 fluorescence, heparin fibrillization; also: nearly all actives have a fitted effect of over 55% in size
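Human tau K18 P301L (15 uM unlabeled, 0.24 uM Alexa 594-labeled) in 100 mM sodium acetate pH 7 with 20 uM heparin, 6 hr at 37 C. ThT 30 uM added, 1 hr ambient; Alexa 594 FP and total fluorescence read at 555/632 nm.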
An asterisk follows results filed as active; [ ] = remark or other dose. Only some compounds are listed: those with a hit (about 3.5% of all), similar ones and a draw of the others. Unless noted, calls follow the shape of the dose curve; as a rule, active = well fitted curve in the direction sought with a large enough effect; inconclusive = small, poorly fitted or top-dose-only effect, or another doubt; inactive = no such curve, though single readings can be large; an effect the other way counts as inactive or inconclusive. Unless noted, % is scaled to controls: 0 for no effect and ±100 for the full control effect; potency is read from the fitted curve at half-maximal effect.

What do the screens show for `CCOc1ccc(N2C(=O)/C(=C\c3ccc(O)c(OC)c3)S(=O)(=O)C2c2cccc([N+](=O)[O-])c2)cc1` (stereo unspecified)?
JMJD2E inh: -23%; Tau fibril ThT: inconclusive; TRb SRC2 PPI: 0%; Tau FP inhib: 8%; TR SRC2 fluor cs: -1%; Tau fluor counter: 32µM*[quencher]

Results for O=C(Nc1cccc(C(F)(F)F)c1)c1cccnc1 ?
JMJD2E inh: -3%; Tau fibril ThT: 0%; TRb SRC2 PPI: 3%; Tau FP inhib: -3%; TR SRC2 fluor cs: 0%; Tau fluor counter: -5%

What do the screens show for `COC(=O)/C=C/C(=O)Nc1ccc(O)c(Cl)c1`?
JMJD2E inh: -4%; Tau fibril ThT: inconclusive; TRb SRC2 PPI: -5%; Tau FP inhib: 12%; TR SRC2 fluor cs: -2%; Tau fluor counter: -26%

Results for COc1ccc(-c2nc(C)ncc2N=Nc2ccccc2)cc1 ?
JMJD2E inh: -3%; Tau fibril ThT: inconclusive; TRb SRC2 PPI: -3%; Tau FP inhib: 15%; TR SRC2 fluor cs: -8%; Tau fluor counter: inconclusive

Results for CCN(c1ccccc1)S(=O)(=O)c1nnc(NC(=O)c2cccs2)s1 ?
Tau fibril ThT: 2.2µM*; TRb SRC2 PPI: -1%; Tau FP inhib: inconclusive; TR SRC2 fluor cs: -9%; Tau fluor counter: -13%

Results for Cc1cc(C)c2sc(NNC(=O)c3ccc(S(=O)(=O)N4CCc5ccccc5C4)cc3)nc2c1 ?
JMJD2E inh: 13µM*; Tau fibril ThT: -15%; TRb SRC2 PPI: -2%; Tau FP inhib: 14%; TR SRC2 fluor cs: 0%; Tau fluor counter: inconclusive

Results for CCOC(=O)c1c(NC(=O)CSc2nc3ccccc3o2)sc(C(C)=O)c1C ?
JMJD2E inh: -11%; Tau fibril ThT: -17%; TRb SRC2 PPI: 1%; Tau FP inhib: 4%; TR SRC2 fluor cs: -1%; Tau fluor counter: -19%

What do the screens show for `COc1cc(Cl)c(NC(=O)CCS(=O)(=O)c2ccc3c(c2)NC(=O)CO3)c(OC)c1`?
Tau fibril ThT: -10%; TRb SRC2 PPI: 4%; Tau FP inhib: 2%; TR SRC2 fluor cs: -8%; Tau fluor counter: -17%

Results for CCc1oc(C(=O)O)cc1CN(CC)CC ?
JMJD2E inh: 7%; Tau fibril ThT: 2%; TRb SRC2 PPI: 1%; Tau FP inhib: 1%; TR SRC2 fluor cs: 0%; Tau fluor counter: 2%

What do the screens show for `Cn1c(SCC(=O)N/N=C/c2cc([N+](=O)[O-])ccc2O)nnc1-c1ccccc1`?
JMJD2E inh: 10µM*; TRb SRC2 PPI: -7%; Tau FP inhib: 10%; TR SRC2 fluor cs: -1%; Tau fluor counter: 4%

How did O=C(CCl)Nc1nc(-c2ccco2)c(-c2ccco2)s1 do in these assays?
JMJD2E inh: inconclusive; Tau fibril ThT: inconclusive; TRb SRC2 PPI: -3%[53 µM]; Tau FP inhib: -6%; TR SRC2 fluor cs: -5%[53 µM]; Tau fluor counter: 13µM*[quencher]

What do the screens show for `CCOC(=O)c1c(S(=O)(=O)NCC(=O)N2CCN(c3cccc(Cl)c3)CC2)c(C)n(C)c1C`?
Tau fibril ThT: -3%; TRb SRC2 PPI: -23%; Tau FP inhib: 1%; TR SRC2 fluor cs: 0.35µM*[quencher]; Tau fluor counter: 2%

How did CC(=O)c1cccc(NC(=O)CN(C)S(=O)(=O)c2ccccc2)c1 do in these assays?
JMJD2E inh: 13%; Tau fibril ThT: 5%; TRb SRC2 PPI: 2%; Tau FP inhib: -11%; TR SRC2 fluor cs: 1%; Tau fluor counter: 2%

Results for Nc1nsc2ccccc12 ?
JMJD2E inh: inconclusive; Tau fibril ThT: 13µM*; TRb SRC2 PPI: -15%; Tau FP inhib: inconclusive; TR SRC2 fluor cs: -1%; Tau fluor counter: -17%

Results for CC1CCCC2(C1)NC(=S)N(c1ccccc1)N2 (stereo unspecified) ?
JMJD2E inh: inconclusive; Tau fibril ThT: inconclusive; TRb SRC2 PPI: -11%; Tau FP inhib: -2%; TR SRC2 fluor cs: 1%; Tau fluor counter: -10%

Results for CCN(C(=O)CSc1nc2ccccc2n1CC(=O)Nc1ccccc1C)c1ccccc1 ?
Tau fibril ThT: -11%; TRb SRC2 PPI: -7%; Tau FP inhib: 1%; TR SRC2 fluor cs: -1%; Tau fluor counter: -16%

What do the screens show for `COc1cc(/C=N/Nc2nc3ccccc3[nH]2)cc(OC)c1O`?
JMJD2E inh: inconclusive; Tau fibril ThT: 11µM*; TRb SRC2 PPI: -2%; Tau FP inhib: inconclusive; TR SRC2 fluor cs: -10%; Tau fluor counter: 16µM*[quencher]

What do the screens show for `O=C(Nc1cccnc1)Nc1cc(Cl)cc(Cl)c1`?
JMJD2E inh: -7%; Tau fibril ThT: inconclusive; TRb SRC2 PPI: 4%; Tau FP inhib: 25µM*; TR SRC2 fluor cs: -1%; Tau fluor counter: inconclusive

Results for Cc1nn(-c2ccccc2)c2[nH]c(=O)c(CNc3ccc(N4CCOCC4)cc3)cc12 ?
JMJD2E inh: inconclusive; Tau fibril ThT: 18µM*; TRb SRC2 PPI: -23%; Tau FP inhib: inconclusive; TR SRC2 fluor cs: -2%; Tau fluor counter: inconclusive

Results for O=C(Nc1ccc(N2CCCC2)c(Cl)c1)c1ccco1 ?
JMJD2E inh: -11%; Tau fibril ThT: inconclusive; TRb SRC2 PPI: -9%; Tau FP inhib: 5%; TR SRC2 fluor cs: -1%; Tau fluor counter: inconclusive

Results for Cc1ccc(C(=O)Nc2nc(=O)n(C)s2)cc1 ?
JMJD2E inh: 11%; Tau fibril ThT: 6%; TRb SRC2 PPI: -2%; Tau FP inhib: -5%; TR SRC2 fluor cs: -2%; Tau fluor counter: -2%

Results for CCOC(=O)N1CCc2c(sc3c2c(=O)n(-c2ccc(Cl)cc2)c(=O)n3CC(=O)c2ccc(F)cc2)C1 ?
Tau fibril ThT: 6%; TRb SRC2 PPI: -4%; Tau FP inhib: -8%; TR SRC2 fluor cs: 0%; Tau fluor counter: -1%

Results for CC(=O)Nc1cc(OC(C)=O)c2nonc2c1OC(C)=O ?
JMJD2E inh: -29%; Tau fibril ThT: 1.1µM*; TRb SRC2 PPI: 1.6µM*; Tau FP inhib: 2µM*; TR SRC2 fluor cs: -22%; Tau fluor counter: inconclusive
